Screening results from PubChem BioAssay.
A selection: hits, their analogues and other compounds. The true share with any hit is near 0.83%.
Six1-Eya2 inh = Six1/Eya2 interaction inhibition. AlphaScreen GST-Six1/His-Eya2 binding, biochemical; hits give low values. activity change, % (concentration not given with the values). actives 0.56% (n = 360,000). AID 651725; also: % is scaled to controls: 0 for no effect and ±100 for the full control effect
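Compounds are tested against tagged Six1 and Eya2 proteins bridged by glutathione donor and nickel acceptor beads; after a one-hour incubation at 37 °C without light, AlphaScreen emission is recorded.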
Menin-MLL TR inh = displaces Texas Red mutant MLL peptide from human menin; O00255; Menin + Texas Red MLL mutant peptide, fluorescence polarization; actives 0.23% (n = 270,000); AID 1768; Potency, µM (series often up to 61.6 µM), inactives show top-dose FP activity change, negative = inhibition, most hits filed as inhibitors; active = well fitted inhibition curve with a large enough effect in the polarisation, with a control signal flat, not every such curve was filed as active; inconclusive = small, poorly fitted or top-dose-only effect, or effect the other way, or a change in a side signal; inactive = no such curve, though single readings can be large or run the other way; the % refers to the polarisation; also: potency is read from the fitted curve at half-maximal effect; % of control where 0% means no effect
MLL CXXC-DNA inh = blocks binding of human MLL CXXC domain to DNA; Q03164; MLL-CXXC / FITC-HOXA9 DNA fluorescence polarization; Potency, µM (titrated, usually from 115 µM), inactives show at the top dose activity change, negative = inhibition, most hits filed as inhibitors; actives 0.037% (n = 290,000); AID 2662; active = well fitted inhibition curve with a large enough effect in the polarisation, with a control signal flat, not every such curve was filed as active; inconclusive = small, poorly fitted or top-dose-only effect, or effect the other way, or a change in a side signal; inactive = no such curve, though single readings can be large or run the other way; the % refers to the polarisation; also: potency is read from the fitted curve at half-maximal effect
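Steps: dispense CXXC domain solution (7 uM) → pin compounds or unlabeled HOX-A9 DNA control → 5 min ambient → add FLSN-HOX-A9 solution (50 nM) → spin → 30 min ambient → fluorescence polarization. Tris pH 7.5/NaCl/DTT/BSA buffer.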
CtBP-E1A blk = CtBP/E1A binding inhibition. AlphaScreen GST-E1A/His-CtBP binding, 1536-well; hits give low values. activity change, % (concentration not given with the values). actives 0.49% (n = 340,000). AID 651724; also: % is scaled to controls: 0 for no effect and ±100 for the full control effect
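AlphaScreen with 125 nM GST-E1A and 125 nM His-CtBP (5X stocks) in Tris pH 8.0, 300 mM NaCl, BSA, Tween 20, TCEP. Compounds preincubated 2 h at 37 deg C, then glutathione donor/nickel acceptor beads added for 1 h at 37 deg C in dark.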
GLS inhibitor = glutaminase GLS (human) inhibition | GLS enzymatic activity, qHTS titration | actives 0.21% (n = 410,000) | Potency, µM (highest dose often 45.5 µM), without a hit: at the highest dose activity change, negative = inhibition, most hits filed as inhibitors; active = well fitted inhibition curve with a large enough effect; inconclusive = small, poorly fitted or top-dose-only effect, or another doubt; inactive = no such curve, though single readings can be large or run the other way; also: potency is read from the fitted curve at half-maximal effect; % is scaled to controls: 0 for no effect and ±100 for the full control effect
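hKGA in 45 mM KH2PO4 pH 8.2, 0.02% Tween-20 with pin-transferred compounds; 1 mM L-glutamine (stock) plus glutamate oxidase/HRP/Amplex Red coupling added. Fluorescence read initially and after 30 min at RT.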
Menin MLL FP FL = displaces fluorescein MLL peptide from human menin. Fluorescence polarization, fluorescein-MLL peptide displacement from menin. FP activity change, % at 61.4 µM. 290,000 tested, under 10 active. AID 1766; active = well fitted curve in the direction sought with a large enough effect in the polarisation, not every such curve was filed as active; inconclusive = small, poorly fitted or top-dose-only effect, or effect the other way, or a change in a side signal; inactive = no such curve, though single readings can be large or run the other way; the % refers to the polarisation; also: % of control where 0% means no effect
Starred values were filed as active, the others as inactive; u = inconclusive; x = no result given; ! = repeats disagree; [ ] = dose if it differs, or a comment. Rule as the data show it, unless noted: active = activity change below about -65%; inconclusive = mostly about -30% to -63%; inactive = weaker than that.

SMILES | Six1-Eya2 inh | Menin-MLL TR inh | MLL CXXC-DNA inh | CtBP-E1A blk | GLS inhibitor | Menin MLL FP FL
COc1ccccc1OCC(=O)N/N=C/c1cccc2cccnc12 | -74.4* | x | -5.0% | -86.1* | -1.6% | x
OCCNCCCOc1cccc(Cl)c1Cl | x | -8.6%[24.8 µM] | x | x | x | 2.8
COc1ccc(OC)c(NC(=O)CSc2nnc3ccc4ccccc4n23)c1 | x | x | x | x | -5.3% | x
c1ccc(-c2cn(C[C@H]3CC[C@@H]([C@@H]4CC[C@H](Cn5cc(-c6ccccc6)nn5)O4)O3)nn2)cc1 | 2.2 | -3.8% | 6.5% | 4.7 | 2.4% | 0.4
Cc1c(C)c2c(OCC(=O)N3CCC[C@H]3C(=O)O)cc3c(c2oc1=O)CCC(C)(C)O3 | -85.2* | 0.6% | -13.5% | u | 12.3% | -1.3
C#CCOCCOCCOCCNc1nc(N2CCN(C(=O)CCCCCCCCCCNC(=O)[C@H]([C@@H](C)CC)n3cc(CCCCN=C(N)N)nn3)CC2)nc(N2CCN(C(=O)CCCCCCCCCCNC(=O)[C@H](CCCCN)n3cc(C)nn3)CC2)n1 | -7.0 | x | x | -12.3 | 15.8µM* | x
CCCCSCCCNC(=O)c1cn(C)c2ccc(S(=O)(=O)N3CCCCCC3)cc2c1=O | x | x | x | x | 0.3% | x
O=C(Nc1ccc2ccccc2c1)c1ccc2[nH]c(=O)c(=O)[nH]c2c1 | u | 31.6% | -12.3% | -84.5* | -18.5% | 0.6
COc1ccc2[nH]c(C(=O)N/N=C/c3ccc(O)cc3O)cc2c1 | -80.2* | 33.7% | u | x | 16.4% | 22.1
CCCCC(=O)Nc1cc(-c2cn3cccnc3n2)ccc1C | x | x | x | x | -8.2% | x
CCc1ccccc1NC(=O)CSc1nc2n[nH]c(C)c2c(=N)n1-c1cccc(OC)c1 | u | 4.8% | 3.7% | -69.9* | u | 5.3
Cc1ccc(S(=O)(=O)/N=C2/NC(=O)/C(=C\c3ccccc3)S2)cc1 | -6.9 | x | x | -2.3 | 3.0% | x
COc1cccc(/C=N/NC(=O)COc2cccc3cccnc23)c1O | u | -1.1% | 4.7% | -79.9* | -11.2% | -2.2
CCc1ccc2[nH]c3nc(N/N=C/c4ccc(O)cc4O)nnc3c2c1 | u | u | u | -81.1* | 14.7% | 0.2
CN(c1ccccc1)S(=O)(=O)c1cccc(C(=O)NCCc2ccc(O)c(O)c2)c1 | -8.6 | u | -2.5% | -0.1 | 3.55µM* | -0.5
COc1cc(/C=N/NC(=O)c2sc(N)c(C#N)c2C)cc(Br)c1O | -67.5* | 12.7% | 0.1% | -77.1* | 1.2% | 8.9
C[C@@](Cc1ccccc1)(NC(=O)CN)c1ccccc1 | x | -2.8%[24.8 µM] | -5.0% | x | -2.3% | -15.8
CCN=c1scc(-c2cccs2)n1/N=C/c1cc(OC)ccc1O | u | u | 13.7% | u | 5.7% | 5.3
CN1C(=O)CC(C)(c2ccccc2)C1=O (centres undefined) | x | x | x | x | -0.9% | x
O=C1CCCC2CCCCN12 (centres undefined) | x | 7.4%[188 µM] | x | x | x | 7.5[188 µM]
CN1CCC(=O)N(CCOc2ccccc2)CC1 | -83.5* | 13.6% | -6.1% | -85.6* | -6.7% | 1.6
c1ccc(CCNc2nc(-c3ccccc3)cs2)cc1 | x | x | x | x | -2.2% | x
COc1ccc(N=C2C(=Nc3ccc(OC)cc3)N(c3ccc(OC)cc3)C(=S)N2C)cc1 | -69.4* | u | 1.0% | -80.0* | 1.9% | -3.5
COc1ccc(-c2ccc3c(c2)C2CC3CCN2)cc1 (centres undefined) | -5.9 | x | x | -5.6 | 15.8µM* | x
Cc1nnc(C(C)C)n1C1C[C@H]2CC[C@@H](C1)N2CC[C@H](NC(=O)C1CCC(F)(F)CC1)c1ccccc1 (some centres undefined) | x | x | x | x | 0.1% | x
SMILES | Six1-Eya2 inh | Menin-MLL TR inh | MLL CXXC-DNA inh | CtBP-E1A blk | GLS inhibitor | Menin MLL FP FL
CCOC(=O)/C(C#N)=C/C=C1\C=Cc2ccccc2N1CC | -26.6 | 25.1µM* | 177.2% | x | 11.1% | u
COc1ccc(-c2cc(C(F)(F)F)c3c(n2)sc2c(O)cc(=O)[nH]c23)c(OC)c1 | u | u | 48.7% | u | -24.2% | u
C/C(=C\C(=S)Nc1ccccc1)Nc1ccccc1 | 4.0 | -4.1% | -1.5% | 0.9 | 13.2% | 1.8
C=C(C)Cn1c(SCC(=O)c2ccc(OC)cc2)nc2sc3c(c2c1=O)CCCC3 | x | x | x | x | -14.6% | x
Oc1c(Br)cc(Br)c2cccnc12 | -75.0* | u | 4.1% | -78.1* | 0.2% | -3.1
COC(=O)[C@@]1(Cc2ccccc2)[C@H]2c3cc(C(=O)N(C)C)n(CCN4CNCC4=O)c3C[C@H]2CN1C(=O)c1ccccc1 | x | -3.8% | x | x | x | 3.6
Cc1n[nH]c(=O)nc1N/N=C/c1ccco1 | -68.0* | 7.0% | 0.9% | u | 6.1% | -0.1
Cc1ccc(/C=C/S(=O)(=O)NCC(=O)OCC(=O)Nc2ccc(C(N)=O)cc2)cc1 | -4.4 | x | x | -6.4 | 18.1% | x
CN1CCN(C(c2ccccn2)c2cc(Cl)c3cccnc3c2O)CC1 (centres undefined) | -89.3* | -0.9% | -5.6% | x | 24.9% | -1.0
O=C(O)CCC(=O)NNc1nc2ccccc2nc1-c1ccccc1 | -1.7 | 1.8% | -17.5% | -13.1 | 11.2µM* | -1.8
Cc1ncc([N+](=O)[O-])n1C[C@H](O)CCl | x | 5.3%[24.8 µM] | 5.1%[51.4 µM] | x | 2.7%[20 µM] | -1.9[24.8 µM]
Oc1cccc(NC(=S)N=Nc2c(O)[nH]c3ccccc23)c1 | u | x | 16.7% | -68.5* | -0.6% | -3.9
Cc1cccc(NC(=O)Cn2c(=O)oc3cc(S(=O)(=O)NCc4ccccc4)ccc32)c1 | x | x | x | x | -1.6% | x
O=c1c2ccccc2sn1-c1ccccc1 | -0.9 | 6.5% | 1.0% | -3.8 | 4.47µM* | 3.4
COc1ccc2[nH]c3c(=O)n(Cc4ccc(C(=O)N5CCCC5)cc4)c(=S)[nH]c3c2c1 | -7.3 | 7.6% | 14.2% | x | 10µM* | -5.2
COC(=O)c1c(Cl)c2n3ccccc3c(C)c(-c3ccccc3)c-2c1C(=O)OC | -68.1* | -17.8% | u | u | 0.4% | u
CCC(=O)NC(c1ccco1)c1cc(Cl)c2cccnc2c1O (centres undefined) | -80.4* | u | -3.9% | -90.2* | -7.8% | 1.0
COc1ccc(S(=O)(=O)N2c3ccc(Cl)cc3[C@](O)(c3ccccc3Cl)[C@@H]2C(=O)N2CCC[C@H]2C(N)=O)cc1OC | x | 5.5% | 5.5% | x | 8.7% | 5.1
c1ccc(C(OC2CCCN(CCc3ccc4c(c3)OCO4)C2)c2ccccc2)cc1 (centres undefined) | x | -19.8% | x | x | 0.9% | 2.3
CCc1cc2c(cc3c(=O)n(CCCC(=O)NCc4cccc(Br)c4)ncn32)s1 | x | x | x | x | -5.7% | x
Cc1ccc(CSc2c(C)cnc3c2c(=O)n(C)c(=O)n3C)cc1 | x | x | x | x | 3.3% | x
